Reference: PubChem BioAssay (Tox21)
Records with an inconclusive call do not appear. A number with no mark means an inactive call. Calls come from the whole dose curve.

assay: qHTS assay to identify small molecule agonists of the NFkB signaling pathway - cell viability counter screen (AID 1159515); conditions: NFkB-bla ME-180 viability, CellTiter-Glo luminescence, 5 h; series mostly up to 61 µM; activity, negative = cytotoxic: at the top concentration; note: nearly all actives have a fitted effect of over 55% in size
Text: National Center for Advancing Translational Sciences [NCATS]
NIH Chemical Genomics Center [NCGC]
U.S. Environmental Protection Agency [EPA]
National Institutes of Environmental Health Sciences [NIEHS]
National Toxicology Program [NTP]
U.S. Food and Drug Administration [FDA]
Transcription factors and their stimulated target gene expression play pivotal roles across many cellular processes including responses to environmental stimuli. Proper regulation of associated pathways is critical to maintain cell health and function. Constitutive activation of transcription factor pathways has been implicated in tumors as it may block cellular functions such as apoptosis and lead to invasion and metastasis. One important transcription factor that stimulates gene expression in response to cytokines, UV radiation, and other stimuli is nuclear factor-kappa B (NFkB). To measure activation of the NFkB pathway, the CellSensor NFkB-bla ME-180 cell line (Life Technologies, Carlsbad, CA) that stably expresses beta-lactamase reporter gene under the regulation of a NF-kB response element was used. This assay allows measurement of the NFkB pathway activity induced by compounds in a ME-180 cell line. This system quantitates NF-kB activity using a FRET-based assay system where beta-lactamase expression disrupts FRET, allowing for fluorescent measurement of activity. This cell line has been used to screen the Tox21 10K compound library and to identify compounds that induce the NFkB pathway activity. The cytotoxicity of the Tox21 compound library against the NFkB-bla ME-180 cell line was tested in parallel by measuring cell viability using the CellTiter-Glo assay in the same wells.
Tox21 Assay Protocol Summary:
NFkB-bla ME-180 cells were dispensed at 2,000 cells/6 uL of assay medium per well into black wall/clear-bottom 1536-well plates using a Multidrop Combi (ThermoFisher Scientific, Waltham, MA) dispenser. After the assay plates were incubated at 37 C and 5% CO2 for an overnight, 23 nL of compounds dissolved in DMSO, positive controls or DMSO only was transferred to the assay plate by a Pintool station (Kalypsys, San Diego, CA). The assay plates were incubated at 37 C and 5% CO2 for 5 hr. One uL of LiveBLAzer B/G FRET substrate (Life Technologies) was added using a Flying Reagent Dispenser (Aurora Discovery, San Diego, CA) and the plates were incubated at room temperature for 1.5 hr. Fluorescence intensity (405 nm excitation, 460 nm and 530 nm emissions) was measured using an Envision plate reader (PerkinElmer, Shelton, CT). For cytotoxicity, 3 ul/well of CellTiter-Glo reagent was added into the assay plates using an FRD. After 30 min incubation at room temperature, the luminescence intensity was measured using a ViewLux plate reader (PerkinElmer).
% is set by controls: 0 for no effect and ±100 for the full control effect.

Structure (SMILES) | activity, negative = cytotoxic
CC(=O)c1ccc(Cl)c(Cl)c1Cl | -7.66%
COc1ccc(/C=C/c2cc(OC)cc(=O)o2)cc1 | -13%
CC(C)(O)C(=O)O | 1.65%
O=C(O)c1cc(C(=O)O)cc([N+](=O)[O-])c1 | -0.762%
Nc1ccc(C(=O)Oc2ccccc2)c(O)c1 | -10.9%
CC(=O)CC/C=C(\C)CC/C=C(\C)CC/C=C(\C)CCC=C(C)C | 9.43%
C=C[Si]1(C)O[Si](C)(C=C)O[Si](C)(C=C)O[Si](C)(C=C)O1 (stereo not given) | -14.1%
O=C(Cl)c1cc(Cl)cc(Cl)c1 | -1.12% [at 78.8 µM]
O=C(NC1CCN(CCc2c[nH]c3ccccc23)CC1)c1ccccc1 | -2.26%
O=C(O)c1ccccc1-n1cc(C(=O)O)c(=O)c2cc(Nc3c(F)cc(F)cc3Cl)c(Cl)cc21 | 4.89%
CC(C)C[C@H](NC(=O)[C@H](Cc1ccccc1)NC(=O)c1cnccn1)B(O)O | -9.67%
O=C1CCCN1CCO | 6.62%
CCCCCCCCNC | 7.37%
CC(C)C/C=C(\C=O)c1ccccc1 | -17.7%
O=[N+]([O-])c1ccc(Cl)cc1Cl | 14.8%
CC(C)Cc1nccs1 | 6.73% [at 78.8 µM]
COc1cc(C)c(Cc2cnc(N)nc2N)cc1OC | -0.69%
CC(C)=CCC/C(C)=C/C=N/O | -0.628%
O=C(O)c1ccc(O)c(O)c1 | 4.07%
O=C(N[C@@H](Cc1ccccc1)[C@@H](O)C(=O)N1C[C@@H](O)[C@@H](O)C1)c1cc2cc(Cl)ccc2[nH]1 | -2.19%

Structure (SMILES) | activity, negative = cytotoxic
Nc1ccc(-c2ccc(F)cc2)cc1 | 2.77%
CCCCCCC/C=C/C=O | -3.94%
Nc1ccc(F)cc1F | -1.45% [at 78.8 µM]
C=CC(=O)OCCCCCCCCCC | 15.8%
CCc1ccc(C(=O)C(C)CN2CCCCC2)cc1 (stereo not given) | -9.85%
Cc1ccccc1CCO | 0.771%
COc1ccc(/C=C/S(=O)(=O)NC(=O)c2ccc(C)cc2Cl)cc1 | -2.86%
CCOc1cc(OCC)c(C(C)=O)cc1OCC | -11.4%
O=P(c1ccccc1)(c1ccccc1)c1ccccc1 | 0.473%
C[Si](C)(C)O[Si](C)(C)O[Si](C)(C)C | 2.33%
CCN(CC)CC(=O)OCC(=O)[C@@]1(O)CC[C@H]2[C@@H]3CCC4=CC(=O)CC[C@]4(C)[C@H]3[C@@H](O)C[C@@]21C | 2.87%
CC(C)(Cc1c[nH]c2ccccc12)NCC(O)COc1ccccc1C#N (stereo not given) | -1.84%
C/C(=C\C(C)CC(C)CC(C)C)C1CC(=O)OC1=O (stereo not given) | -5.69%
Cc1c(Cl)cccc1[N+](=O)[O-] | 0.104%
CC(C)CCCCCCCOC(=O)c1ccc(C(=O)OCCCCCCCC(C)C)c(C(=O)OCCCCCCCC(C)C)c1 | 11.4%
CCOCCn1c(N2CCCN(C)CC2)nc2ccccc21 | 3.78%
O=C(O)c1ccccc1[N+](=O)[O-] | -0.0154%
S=c1[nH][nH]c(=S)s1 | 0.814%
CC(C)CCCCCOC(=O)CS | 8.95%
Cc1c(N=C=O)cccc1N=C=O | -0.827% [at 78.8 µM]
